Laboratory results reported in ChEMBL document CHEMBL3988442, “University of Dundee, Small-Polar-MMV Screening Library” (2021).
Where “and” joins values, the source holds several entries; their conditions need not be identical. Identical values can stand only once. About 290 (0.85%) of roughly 34,000 compounds showed an effect of 50% or more. What follows is part of a selection rich in strong results, with near analogues and random picks from the rest.

Tested on: Plasmodium falciparum
Experiment: Plasmodium falciparum sporozoite viability assay
Type: functional, organism-based
Parameters: scale not given: in the data most compounds retested in dose-response had high values

| SMILES | Percent Effect [%] | Percent Effect (10 mM as filed; unlikely as a test dose) |
| --- | --- | --- |
| CC(=O)N1N=C(c2ccccc2)OC1C(=O)NCCc1ccc(O)cc1 (configuration not stated) | 3.916 |  |
| Cc1nc2ccccc2nc1CN1CCOC(Cn2cccn2)C1 (configuration not stated) | 6.321 |  |
| CCOC(=O)CN1CCC2(CC1)CC(=O)c1ccc(OC)cc1O2 | -0.03409 |  |
| O=C(O)C(F)(F)F.O=c1ccc2c(n1CC1CC1)CCC(NCc1cccs1)C2 (configuration not stated) | 4.557 |  |
| Cc1cc(OCC(=O)N2CCCC(c3noc(C(C)C)n3)C2)no1 (configuration not stated) | 2.432 |  |
| CS(=O)(=O)NC1CCN(C(=O)NCCc2ccccn2)CC1 | -4.021 |  |
| Cc1nnc(CN(C)Cc2nc3c(s2)CCCC3)o1 |  | 69.64% and 55.12% and 51.62% |
| O=C(c1ccc(C2CCCO2)s1)N1CCOCC1 (configuration not stated) |  | -24.05% and -11.59% |
| Cn1ncc2ccc(C3CCCN(C(=O)Cc4cccs4)C3)nc21 (configuration not stated) | 10.94 |  |
| O=S(=O)(c1ccccc1)N1CCC[C@]2(C[C@H](OCC3CC3)CO2)C1 | -0.3567 |  |
| CNC(=O)[C@@H]1CCO[C@@H]2CCN(CCc3ccccc3)C[C@H]21.O=C(O)C(F)(F)F | 14.59 |  |
| CN(C)c1ncc(-c2ccc(C(N)=O)cc2)c(C2CNCCO2)n1 (configuration not stated) | -5.327 |  |
| COCCS(=O)(=O)N(Cc1cscn1)c1ccccc1 | 1.643 |  |
| COc1cc(NC(=O)c2ccc(F)cc2Cl)c(C(=O)N(C)C)cc1OC | -12.25 |  |
| c1ccc(Cc2nc(C3CC3)nn2-c2ccc3c(c2)OCCO3)nc1 |  | 32.69% and 40.6% |
| O=c1[nH]c(CCN2CCCC2Cn2cncn2)nc2ccccc12 (configuration not stated) | 9.596 |  |
| Cc1ccc(CN2CC[C@@H]3[C@@H](CO[C@H]3CN3CCN(C)CC3)C2)s1.O=C(O)C(F)(F)F.O=C(O)C(F)(F)F.O=C(O)C(F)(F)F | 10.79 |  |
| Fc1cccc(Cc2cncc(C3CCCN3C3CCOCC3)n2)c1 (configuration not stated) | -10.3 |  |
| Cc1ccc(CN(C)C(=O)CNC(=O)N2CCc3ccccc3C2)o1 | 1.19 |  |
| COc1ccccc1OCCNC(=O)CN1CCc2cncnc2C1 | -7.271 |  |
| Cc1ccnn1-c1ccc(C(=O)N2CCCC(n3ccnc3)C2)cc1 (configuration not stated) | 2.837 |  |
| CC(Nc1nccc(CCC(F)(F)F)n1)c1nc(-c2ccccn2)no1 (configuration not stated) |  | 60.54% and 52.08% |
